Laboratory results reported in the supplement of paper PMC10849652.
About 8,800 targets were measured; listed, in parts, are those with a hit and a random draw of the rest. About 0.5% of all pairs of compound and target were hits.

Key:
Assay in all cases: log2 fold change, soluble protein after heating vs DMSO (PISA); higher = thermal stabilisation; K562 lysate, 10 uM; active = over 0.2 and 3.5 SD of the protein, either way, in both replicates (recomputed)
[1] = compound: CN1CC[C@H](c2c(O)cc(O)c3c(=O)cc(-c4ccccc4Cl)oc23)[C@H](O)C1 [alvocidib]
Outline: (§1)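 Quantification was by TMTpro 16plex LC-MS/MS with equalised channel sums, applied to the supernatant after 21,000xg for 90 min. Samples were crude K562 extract at 1 mg/mL protein in PBS pH 7.4 with 1 mM MgCl2, treated with 10 μM compound for 30 min, heated for 3 min across 48°C-58°C, pooled and brought to 0.5% NP-40 at 4°C. Values are log-two fold changes in thermal stability relative to solvent controls, from duplicates.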

[2] = compound: CN1CCc2c(c3ccccc3n2Cc2ccc(C(=O)NO)cc2)C1 [Tubastatin A]
Outline: as §1

[3] = compound: CNC(=O)C1=CC=CC=C1NC2=NC(=NC=C2Cl)NC3=C(C=C(C=C3)N4CCOCC4)OC
Outline: as §1

[4] = compound: CNC(=O)c1ccc(Nc2ncc(C(F)(F)F)c(NCc3nccnc3N(C)S(C)(=O)=O)n2)cc1 [defactinib]
Outline: as §1

[5] = compound: CNc1nc(-c2ccc3c(N)n[nH]c3c2)cc(N2C[C@@H](C(=O)NC3CCCCC3)CC[C@H]2C)n1
Outline: as §1

[6] = compound: COC(=O)N[C@@H](C)CNc1nccc(-c2cn(C(C)C)nc2-c2cc(Cl)cc(NS(C)(=O)=O)c2F)n1 [encorafenib]
Outline: as §1

[7] = compound: COC(=O)[C@H](CCSC)NC(=O)C1=C(C=C(C=C1)NC[C@H](CS)N)C2=CC=CC=C2
Outline: as §1

[8] = compound: COc1cc(Nc2ncc3c(n2)-c2ccc(Cl)cc2C(c2c(F)cccc2OC)=NC3)ccc1C(=O)O [alisertib]
Outline: as §1

[9] = compound: COc1cc2nc(-c3cc(F)ccc3O)nc(N[C@@H]3CNC[C@H]3C(C)(C)O)c2cc1OC
Outline: as §1

[10] = compound: COc1cc2ncnc(Nc3ccc(F)c(Cl)c3)c2cc1OCCCN1CCOCC1 [gefitinib]
Outline: as §1

Measured: log2 fold change

IL18R1 (UniProt Q13478)
UniProt Q13478, sequence (Q13478 whole entry, looked up): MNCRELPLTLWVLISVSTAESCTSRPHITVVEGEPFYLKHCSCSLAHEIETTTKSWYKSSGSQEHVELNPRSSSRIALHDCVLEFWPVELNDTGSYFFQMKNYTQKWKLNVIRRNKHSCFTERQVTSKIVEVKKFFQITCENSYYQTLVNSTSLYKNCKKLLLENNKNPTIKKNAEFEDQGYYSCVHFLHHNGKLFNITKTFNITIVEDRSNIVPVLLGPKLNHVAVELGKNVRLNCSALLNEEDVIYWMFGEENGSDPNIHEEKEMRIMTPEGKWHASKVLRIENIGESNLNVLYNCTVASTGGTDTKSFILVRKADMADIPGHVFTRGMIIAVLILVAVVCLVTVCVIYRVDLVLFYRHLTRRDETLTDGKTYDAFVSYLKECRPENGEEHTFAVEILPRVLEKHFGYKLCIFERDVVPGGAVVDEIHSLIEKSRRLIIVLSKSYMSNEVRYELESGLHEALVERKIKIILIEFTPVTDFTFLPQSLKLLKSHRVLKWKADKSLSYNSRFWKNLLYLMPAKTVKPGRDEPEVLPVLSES
inactive: [1] -0.148 | [2] 0.008 | [3] -0.106 | [4] -0.322 | [5] 0.056 | [6] 0.116 | [7] 0.142 | [8] -0.098 | [9] -0.014 | [10] -0.039

JAK3 (UniProt P52333)
UniProt P52333, sequence (P52333 whole entry, looked up): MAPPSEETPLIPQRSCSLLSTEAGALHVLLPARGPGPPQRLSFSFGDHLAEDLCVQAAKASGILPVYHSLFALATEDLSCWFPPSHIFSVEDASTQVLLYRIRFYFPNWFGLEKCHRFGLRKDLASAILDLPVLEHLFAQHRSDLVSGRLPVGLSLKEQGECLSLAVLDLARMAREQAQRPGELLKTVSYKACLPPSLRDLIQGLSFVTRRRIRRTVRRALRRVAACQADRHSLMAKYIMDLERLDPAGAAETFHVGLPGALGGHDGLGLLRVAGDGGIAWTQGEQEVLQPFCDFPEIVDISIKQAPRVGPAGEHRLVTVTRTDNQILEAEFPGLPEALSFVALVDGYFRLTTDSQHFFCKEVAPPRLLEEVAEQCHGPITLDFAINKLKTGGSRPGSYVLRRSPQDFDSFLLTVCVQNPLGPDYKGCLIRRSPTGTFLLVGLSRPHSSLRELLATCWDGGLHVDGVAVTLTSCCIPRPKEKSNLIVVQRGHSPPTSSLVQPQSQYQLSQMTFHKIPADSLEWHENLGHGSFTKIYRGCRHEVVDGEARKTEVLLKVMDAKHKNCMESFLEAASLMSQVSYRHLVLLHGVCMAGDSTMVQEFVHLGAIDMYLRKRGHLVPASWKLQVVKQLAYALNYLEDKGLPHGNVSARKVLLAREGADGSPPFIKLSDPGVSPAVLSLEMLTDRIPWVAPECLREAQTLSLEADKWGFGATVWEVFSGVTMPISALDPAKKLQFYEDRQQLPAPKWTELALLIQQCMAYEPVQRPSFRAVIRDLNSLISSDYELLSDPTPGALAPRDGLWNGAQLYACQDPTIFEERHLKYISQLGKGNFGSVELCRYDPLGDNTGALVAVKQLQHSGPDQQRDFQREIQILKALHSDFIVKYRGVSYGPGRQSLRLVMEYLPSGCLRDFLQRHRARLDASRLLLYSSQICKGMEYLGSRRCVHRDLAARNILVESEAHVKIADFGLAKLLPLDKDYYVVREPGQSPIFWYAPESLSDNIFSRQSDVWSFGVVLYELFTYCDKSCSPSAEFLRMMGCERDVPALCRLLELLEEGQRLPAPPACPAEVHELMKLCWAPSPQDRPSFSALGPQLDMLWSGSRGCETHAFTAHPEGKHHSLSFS
inactive: [1] 0.254 | [4] 0.06 | [9] -0.041

H3-3A (UniProt P84243)
inactive: [1] 0.021 | [3] 0.063 | [4] -0.04 | [6] 0.132 | [7] -0.034 | [9] -0.032

ITPR2 (UniProt Q14571)
inactive: [2] -0.03 | [3] 0.074 | [5] 0.239 | [8] 0.001 | [9] 0.234 | [10] -0.019

GYPA (UniProt P02724)
UniProt P02724, sequence (P02724 whole entry, looked up): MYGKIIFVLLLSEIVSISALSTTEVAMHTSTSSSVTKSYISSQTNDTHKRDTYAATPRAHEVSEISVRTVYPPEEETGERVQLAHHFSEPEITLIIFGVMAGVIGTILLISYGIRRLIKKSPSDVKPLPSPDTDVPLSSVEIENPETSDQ
inactive: [1] 0.311 | [2] 0.068 | [3] 0.005 | [4] 0.063 | [5] 0.207 | [6] -0.004 | [7] -0.015 | [9] 0.06

GPLD1 (UniProt P80108)
inactive: [5] -0.452

HNRNPM (UniProt M0R019)
inactive: [4] -0.112

IMPDH2 (UniProt H0Y4R1)
active: [2] -0.554 | [7] -0.505
inactive: [1] -0.12 | [4] 0.101 | [5] 0.014 | [6] -0.014 | [8] -0.038 | [9] -0.035 | [10] 0.052

IRF2BPL (UniProt Q9H1B7)
inactive: [1] -0.076 | [2] -0.047 | [3] 0.01 | [4] -0.007 | [5] 0.048 | [6] -0.017 | [7] -0.06 | [8] -0.031 | [9] -0.013 | [10] -0.05

HECW2 (UniProt Q9P2P5)
inactive: [2] -0.002 | [3] 0.102 | [4] -0.087 | [5] -0.099 | [6] 0 | [7] 0.153 | [8] 0.114 | [10] 0.117

HOMER3 (UniProt Q9NSC5)
inactive: [1] -0.066 | [9] 0.069

HMGA1 isoform 2 (UniProt P17096)
UniProt P17096, sequence (P17096 whole entry, looked up): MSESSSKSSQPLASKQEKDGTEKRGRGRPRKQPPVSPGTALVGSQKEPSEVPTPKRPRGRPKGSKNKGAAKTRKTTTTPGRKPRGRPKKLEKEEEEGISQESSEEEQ
inactive: [1] 0.289 | [2] 0.102 | [3] 0.085 | [5] 0.034 | [8] -0.255 | [9] -0.038 | [10] -0.442

GSTP1 (UniProt P09211)
inactive: [1] 0.04 | [2] -0.057 | [3] -0.017 | [4] 0.008 | [5] -0.036 | [6] -0.052 | [7] 0.061 | [8] 0.037 | [9] -0.008 | [10] 0.007

IPP (UniProt Q9Y573)
inactive: [1] 0.001 | [2] -0.075 | [3] -0.07 | [4] 0.016 | [5] 0.029 | [6] -0.138 | [7] -0.171 | [9] 0.06

HYDIN (UniProt Q4G0P3)
inactive: [2] -0.041 | [4] 0.045 | [5] 0.414 | [6] 0.172 | [7] -0.02 | [9] -0.154

HNRNPUL1 (UniProt M0R247)
inactive: [1] -0.042 | [3] -0.03

KATNBL1 (UniProt Q9H079)
UniProt Q9H079, sequence (Q9H079 whole entry, looked up): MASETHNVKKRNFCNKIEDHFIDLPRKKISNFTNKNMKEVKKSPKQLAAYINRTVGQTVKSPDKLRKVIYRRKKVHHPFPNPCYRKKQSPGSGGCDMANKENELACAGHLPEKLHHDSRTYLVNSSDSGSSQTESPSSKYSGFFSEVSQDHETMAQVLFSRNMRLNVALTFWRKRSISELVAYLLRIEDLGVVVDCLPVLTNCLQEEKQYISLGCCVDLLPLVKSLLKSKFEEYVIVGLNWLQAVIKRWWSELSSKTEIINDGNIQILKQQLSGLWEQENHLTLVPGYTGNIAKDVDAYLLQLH
inactive: [1] -0.106 | [3] -0.033 | [4] -0.014 | [5] 0.037 | [6] -0.137 | [7] -0.188 | [8] -0.161 | [9] 0.025 | [10] -0.254

KIAA0930 isoform 2 (UniProt Q6ICG6)
UniProt Q6ICG6, sequence (Q6ICG6 whole entry, looked up): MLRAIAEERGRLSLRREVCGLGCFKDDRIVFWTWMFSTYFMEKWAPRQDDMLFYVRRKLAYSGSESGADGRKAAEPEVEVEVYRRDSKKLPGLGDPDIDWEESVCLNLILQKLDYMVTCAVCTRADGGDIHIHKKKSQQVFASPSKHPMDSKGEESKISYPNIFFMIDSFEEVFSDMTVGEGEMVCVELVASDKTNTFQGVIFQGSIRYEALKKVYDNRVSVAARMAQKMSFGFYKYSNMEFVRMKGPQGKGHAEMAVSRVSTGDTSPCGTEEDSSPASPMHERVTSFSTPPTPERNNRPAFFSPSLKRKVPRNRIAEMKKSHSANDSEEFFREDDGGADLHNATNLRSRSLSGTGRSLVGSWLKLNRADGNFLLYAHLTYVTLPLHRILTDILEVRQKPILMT
inactive: [1] -0.067 | [2] 0.077 | [4] 0.03 | [5] -0.118 | [6] -0.089 | [7] -0.032 | [8] 0.073 | [9] 0.013 | [10] -0.063

ITPRIP (UniProt Q8IWB1)
inactive: [5] -0.268
active: [3] 0.994

ITM2B (UniProt Q9Y287)
inactive: [1] 0.015 | [2] 0.007 | [3] 0.037 | [4] 0.16 | [5] 0.074 | [8] 0.006 | [10] 0.008

IGF2BP2 isoform 6 (UniProt Q9Y6M1)
inactive: [9] 0.289

GNB4 (UniProt Q9HAV0)
active: [10] -0.364
inactive: [1] -0.114 | [2] -0.002 | [3] -0.091 | [5] 0.01 | [6] -0.01 | [7] 0.141 | [8] -0.168 | [9] 0.095

KDM5B isoform 2 (UniProt Q9UGL1)
UniProt Q9UGL1, sequence (Q9UGL1 whole entry, looked up): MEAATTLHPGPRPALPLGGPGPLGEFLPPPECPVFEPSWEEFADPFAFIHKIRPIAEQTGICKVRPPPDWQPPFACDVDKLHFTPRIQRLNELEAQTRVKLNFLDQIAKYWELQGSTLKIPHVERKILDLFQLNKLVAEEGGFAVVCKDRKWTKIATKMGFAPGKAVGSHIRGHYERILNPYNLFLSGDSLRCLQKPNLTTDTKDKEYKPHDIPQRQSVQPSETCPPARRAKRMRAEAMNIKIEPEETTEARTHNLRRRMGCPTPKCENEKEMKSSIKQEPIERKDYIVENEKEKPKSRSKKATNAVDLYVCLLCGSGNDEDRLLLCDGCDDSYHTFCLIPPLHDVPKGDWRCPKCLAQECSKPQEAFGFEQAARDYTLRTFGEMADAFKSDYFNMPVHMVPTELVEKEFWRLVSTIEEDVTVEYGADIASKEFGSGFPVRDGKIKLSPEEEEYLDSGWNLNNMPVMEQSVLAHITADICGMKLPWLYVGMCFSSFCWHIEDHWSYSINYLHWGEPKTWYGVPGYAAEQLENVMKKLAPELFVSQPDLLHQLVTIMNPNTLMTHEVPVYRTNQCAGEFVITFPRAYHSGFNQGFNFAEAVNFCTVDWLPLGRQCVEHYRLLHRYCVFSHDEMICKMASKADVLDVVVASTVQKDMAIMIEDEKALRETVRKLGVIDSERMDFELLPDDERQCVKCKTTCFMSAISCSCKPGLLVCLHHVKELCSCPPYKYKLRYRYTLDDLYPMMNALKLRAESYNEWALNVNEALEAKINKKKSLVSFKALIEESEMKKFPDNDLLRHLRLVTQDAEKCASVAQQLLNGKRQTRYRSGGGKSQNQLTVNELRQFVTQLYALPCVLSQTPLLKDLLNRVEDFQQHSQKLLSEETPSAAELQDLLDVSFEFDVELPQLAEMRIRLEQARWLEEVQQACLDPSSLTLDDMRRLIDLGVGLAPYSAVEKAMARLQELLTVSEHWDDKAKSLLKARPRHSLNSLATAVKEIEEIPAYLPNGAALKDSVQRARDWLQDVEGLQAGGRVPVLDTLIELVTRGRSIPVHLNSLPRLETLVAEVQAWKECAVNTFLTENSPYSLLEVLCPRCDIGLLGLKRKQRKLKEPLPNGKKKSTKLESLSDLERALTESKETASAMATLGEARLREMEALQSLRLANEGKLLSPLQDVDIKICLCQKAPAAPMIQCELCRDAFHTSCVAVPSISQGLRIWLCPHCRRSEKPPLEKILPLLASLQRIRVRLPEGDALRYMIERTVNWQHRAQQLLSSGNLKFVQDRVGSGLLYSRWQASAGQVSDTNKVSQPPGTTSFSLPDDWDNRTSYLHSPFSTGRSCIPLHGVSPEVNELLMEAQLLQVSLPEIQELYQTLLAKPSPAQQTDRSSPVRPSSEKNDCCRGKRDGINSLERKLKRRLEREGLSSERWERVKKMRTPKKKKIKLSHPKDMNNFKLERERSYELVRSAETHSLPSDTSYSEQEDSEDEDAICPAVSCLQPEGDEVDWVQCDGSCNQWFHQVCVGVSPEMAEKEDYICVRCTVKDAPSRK
inactive: [1] -0.048 | [2] 0.021 | [3] -0.007 | [4] 0.08 | [5] 0.307 | [6] -0.094 | [7] 0.075 | [9] 0.014

HNRNPD (UniProt D6RF44)
inactive: [8] -0.006 | [10] -0.014

HSPBAP1 (UniProt Q96EW2)
UniProt Q96EW2, sequence (Q96EW2 whole entry, looked up): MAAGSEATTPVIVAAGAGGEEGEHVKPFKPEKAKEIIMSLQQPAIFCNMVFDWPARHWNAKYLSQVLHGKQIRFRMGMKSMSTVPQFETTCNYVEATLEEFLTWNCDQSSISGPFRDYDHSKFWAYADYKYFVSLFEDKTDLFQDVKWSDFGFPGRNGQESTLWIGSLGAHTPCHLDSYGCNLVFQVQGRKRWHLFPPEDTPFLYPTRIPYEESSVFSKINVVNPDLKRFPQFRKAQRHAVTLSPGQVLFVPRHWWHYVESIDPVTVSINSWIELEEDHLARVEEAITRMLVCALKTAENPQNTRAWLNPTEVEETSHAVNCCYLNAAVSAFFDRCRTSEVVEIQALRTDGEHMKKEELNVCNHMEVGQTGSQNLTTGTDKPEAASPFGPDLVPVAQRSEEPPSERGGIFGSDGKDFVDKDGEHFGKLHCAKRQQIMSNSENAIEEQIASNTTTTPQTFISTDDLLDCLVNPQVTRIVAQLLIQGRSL
active: [5] -0.547
inactive: [1] -0.094 | [2] -0.139 | [3] 0.02 | [6] 0.097 | [7] -0.154 | [8] -0.113 | [9] -0.104 | [10] -0.005

ITGB1BP2 (UniProt Q9UKP3)
UniProt Q9UKP3, sequence (Q9UKP3 whole entry, looked up): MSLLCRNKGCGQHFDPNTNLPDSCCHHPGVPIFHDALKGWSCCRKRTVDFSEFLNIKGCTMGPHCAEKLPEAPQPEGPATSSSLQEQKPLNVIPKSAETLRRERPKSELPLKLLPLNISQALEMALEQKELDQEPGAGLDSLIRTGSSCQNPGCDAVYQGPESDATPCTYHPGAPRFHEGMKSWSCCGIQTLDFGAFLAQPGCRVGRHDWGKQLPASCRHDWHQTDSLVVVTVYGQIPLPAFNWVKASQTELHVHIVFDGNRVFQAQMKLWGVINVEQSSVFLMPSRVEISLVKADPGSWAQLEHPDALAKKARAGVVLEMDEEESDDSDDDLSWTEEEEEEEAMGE
inactive: [1] -0.116 | [4] -0.112 | [5] -0.018 | [6] -0.137 | [7] 0.044

HMGN5 (UniProt Q5JSK9)
inactive: [6] 0.055 | [7] -0.111 | [8] 0.049 | [9] 0.055 | [10] 0.063

IGFBP4 (UniProt P22692)
active: [9] 0.454
inactive: [1] -0.149 | [2] -0.083 | [3] 0.045 | [5] -0.084 | [8] -0.005 | [10] 0.005

HDAC3 (UniProt E7ESJ6)
inactive: [9] -0.005

HTT (UniProt P42858)
inactive: [1] 0 | [2] -0.195 | [3] 0.022 | [4] 0.048 | [5] -0.043 | [6] 0.008 | [7] -0.003 | [8] -0.005 | [10] -0.032

HSPA8 (UniProt E9PN89)
inactive: [1] -0.248 | [2] 0.066 | [3] -0.074 | [5] -0.075 | [6] 0.088 | [7] 0.035 | [8] 0.11 | [9] 0.013 | [10] 0.076

IRS2 (UniProt Q9Y4H2)
inactive: [1] -0.301 | [2] -0.254 | [3] -0.02 | [5] 0.275 | [8] 0.068 | [9] 0.004 | [10] 0.08

GSK3B isoform 2 (UniProt P49841)
inactive: [1] 0.518 | [2] -0.077 | [3] 0.015 | [4] 0.562 | [5] 0.114 | [6] 0.425 | [7] -0.114 | [9] 0 | [10] 0.029

HNRNPL, A0A3B3ITJ4
inactive: [9] 0.032

HNRNPM (UniProt M0QZM1)
inactive: [4] 0.073 | [5] 0.128 | [6] 0.006 | [7] -0.025

GTPBP6 (UniProt O43824)
inactive: [1] 0.046 | [4] 0.163 | [5] 0.673 | [6] -0.076 | [7] 0.235

ISL2 (UniProt Q96A47)
inactive: [1] 0.36 | [2] 0.032 | [3] -0.042 | [5] 0.025
